# Bioassay records (PubChem)
# Shown are actives, neighbours in structure and some others; about 8% of the full set was active somewhere.
# HT1080-NT tox: qHTS for induction of synthetic lethality in tumor cells producing 2HG: qHTS for the HT-1080-NT fibrosarcoma cell line; HT-1080-NT fibrosarcoma viability, CellTiter-Glo ATP luminescence, 48 h; Potency, µM (titrated, usually from 46.1 µM), inactives show top-dose activity, negative = less viability, actives largely listed as cytotoxic; 1.6% of 360,000 active;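 also: NT is the 2HG producing partner of a matched IDH1 knockdown line; 0% = DMSO-treated cells and -100% = media-only wells without cells; nearly all actives have a fitted effect of over 55% in size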
#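 Fibrosarcoma NT cells, 750 per well in 5% FBS RPMI, were exposed to compound for 48 hours. Viability: CellTiter-Glo luminescence.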
# MCF10A rerep: A quantitative high throughput screen for small molecules that induce DNA re-replication in MCF 10a normal breast cells | 2.9% of 350,000 active | Potency, µM (doses to about 46.1 µM), for inactives: top-dose activity, positive = re-replication, hits mostly activators | MCF 10A DNA re-replication, Hoechst nuclear intensity, 48 h; also: % of control where 0% means no effect; nearly all actives have a fitted effect of over 50% in size
# HT1080 IDH1KD tx: qHTS for induction of synthetic lethality in tumor cells producing 2HG: qHTS for the HT-1080-IDH1KD cell line; 2% of 360,000 active; Potency, µM (doses to about 46.1 µM), for the others: top-dose activity, negative = toxicity, actives largely listed as cytotoxic; HT-1080 IDH1 knockdown viability, ATP luminescence, 48 h;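 also: 0% = DMSO wells and -100% = cell-free medium wells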
#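 After a 2 h attachment period, IDH1KD HT-1080 cells took pin-transferred compound for 48 h at 37 °C; ATP-based luminescence after 10 min room-temperature reagent incubation reported viability.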
# SW480 rereplic: A quantitative high throughput screen for small molecules that induce DNA re-replication in SW480 colon adenocarcinoma cells | SW480 DNA re-replication, Hoechst DNA content imaging, 48 h | Potency, µM (highest dose often 46.1 µM), without a hit: at the top dose re-replication activation, actives largely listed as activators | 1.8% of 340,000 active; also: % of control where 0% means no effect; nearly all actives have a fitted effect of over 55% in size
#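 Hoechst fluorescence of nuclei (405 nm excitation, 500-530 nm emission) measured by plate-scanning imager after 48 hr compound exposure at 37 C; re-replication scored as increased number of nuclei with elevated intensity.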
# KB-V1 MDR tox: qHTS assay for MDR1-selective chemotherapeutics: Primary screen using the drug-selected MDR subline cells KB-V1. KB-V1 MDR cells viability, CellTiter-Glo, 72 h. Potency, µM (titrated, usually from 46.1 µM), actives largely listed as cytotoxic. 3.4% of 400,000 active. AID 1347076, 2019; also: % is scaled to controls: 0 for no effect and ±100 for the full control effect; nearly all actives have a fitted effect of over 60% in size
#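 Drug-selected KB-V1 cells, grown in DMEM lacking phenol red with 10% FBS, receive compound titrations; after three days at 37 degrees C, surviving cell ATP is quantified by CellTiter-Glo luminescence and responses normalized and curve-fitted.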
# KB-3-1 cytotox: qHTS assay for MDR1-selective chemotherapeutics: Primary screen using the parental adenocarcinoma cell KB-3-1; KB-3-1 viability, CellTiter-Glo ATP luminescence, 72 h; Potency, µM (titrated, usually from 46.1 µM), hits mostly cytotoxic; 1.4% of 400,000 active; AID 1347075, 2019; also: % is scaled to controls: 0 for no effect and ±100 for the full control effect; nearly all actives have a fitted effect of over 60% in size
#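 Viability of parental KB-3-1 cells, measured by CellTiter-Glo luminescence, followed a 72 h incubation at 37 °C with pinned compounds in phenol-red-free DMEM containing 10% FBS.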
# * hit, by the source's call; i = inactive; ? = inconclusive; . = no result shown; ! = a repeat was not active; [ ] = dose if it differs, or a comment. Calls follow the shape of the dose curve; as a rule, active = well fitted curve in the direction sought with a large enough effect; inconclusive = small, poorly fitted or top-dose-only effect, or another doubt; inactive = no such curve, though single readings can be large; an effect the other way counts as inactive or inconclusive. Potency is read from the fitted curve at half-maximal effect.
SMILES,HT1080-NT tox,MCF10A rerep,HT1080 IDH1KD tx,SW480 rereplic,KB-V1 MDR tox,KB-3-1 cytotox
Cc1ccccc1OCc1nc2ccccc2n1Cc1ccccc1Cl,.,.,.,.,i,i
Cc1ccccc1OCC(=O)NNC(=S)NC(=O)c1ccccc1[N+](=O)[O-],-18%,-6%,?,2%,?,?
Cn1c(Cn2nnc3ccccc32)nnc1SCC(=O)N1c2ccccc2CCc2ccccc21,1%,-3%,2%,11%,?,i
c1ccc(NC2=Nc3cccc4cccc2c34)cc1,-7%,-39%,-9%,-3%,i,i
CCN(C(=O)CSc1nc2ccccc2n1CC(=O)Nc1ccc(F)cc1F)c1ccccc1,.,.,.,.,i,i
CC(=O)Nc1ccc(NC(=O)CN(c2ccc([N+](=O)[O-])cc2)S(=O)(=O)c2ccccc2)cc1,-2%,0%,0%,2%,i,i
COc1ccccc1OCC(=O)NCC1(N(C)C)CCCCC1,.,.,.,.,i,i
CCCSc1nc(-c2ccccc2)[nH]c1S(=O)(=O)c1ccc(C)cc1,.,.,.,.,i,i
CCOc1ccc(S(=O)(=O)N2CCN(c3nc(-c4ccccc4)nc4ccccc34)CC2)cc1OCC,.,.,.,.,i,i
CCCCn1c(/C=N/Nc2nc3ccccc3[nH]2)nc2ccccc21,?,?,15µM*,8.2µM*,i,?
COc1ccc(/C=N/NC(=O)c2nc(-c3ccccc3)cc(-c3ccccc3)n2)cc1O,?,40%,?,5%,16µM*,?
CCOc1ncccc1C(=O)OCC(=O)NCc1ccc(C(=O)OC)cc1,4%,-4%,8%,-5%,i,i
CCOC(=O)N1CCN(c2cc(N)c([N+](=O)[O-])cc2F)CC1,0%,-1%,-25%,-12%,23µM*,i
C/C(=N\NC(=O)CCc1ccccc1)C1C(=O)c2ccccc2C1=O,?,18%,?,?,9.2µM*,?
N#CC1=C(N)NC(=S)C(C(N)=O)C1c1ccccc1F (configuration not stated),-27%,?,?,21µM*,i,i
CCCOc1ccccc1C1Oc2nc(SC)nnc2-c2ccccc2N1C(C)=O (configuration not stated),.,.,.,.,?,i
CCC(C)Sc1cccc(-c2nc3ccc(C)cn3c2NCc2ccccc2)c1 (configuration not stated),?,12µM*,?,?,18µM*!,?
COc1ccc(CN2C(=O)c3ccccc3C2OC)cc1 (configuration not stated),3%,-3%,5%,5%,i,i
CCCC1CCC(=NNC(=O)CNc2ccc(OC)cc2)CC1 (configuration not stated),-4%,-71%,-6%,15µM*,i,i
CCCN1CCN(c2cc3c(cc2F)c(=O)c(S(=O)(=O)c2ccc(CC)cc2)cn3CC)CC1,.,.,.,.,i,i
COC(=O)c1sc2ccccc2c1-n1cccc1C(=O)C(=O)Nc1ccc(F)cc1,-3%,-1%,-1%,-1%,i,i
CCCc1nn(C)c(C(=O)Nc2ccc(Cl)cc2)c1Cl,-14%,-1%,3%,-8%,i,i
O=C(NN1CCOCC1)c1cc(-c2cccc(Cl)c2)nc2ccccc12,4%,-3%,-11%,-1%,12µM*,i
COc1cc(/C=C(\C#N)c2nnc(N3CCOCC3)n2-c2ccccc2)ccc1O,12%,1%,7%,6.5µM*,i,i
COc1ccc(OC)c(NC(=O)CN(Cc2ccc(F)cc2)C2CCCCC2)c1,?,18µM*,?,1%,?,16µM*
SMILES,HT1080-NT tox,MCF10A rerep,HT1080 IDH1KD tx,SW480 rereplic,KB-V1 MDR tox,KB-3-1 cytotox
Cc1c(-c2ccccc2)nc2ccccc2c1C(=O)NCc1cccs1,-5%,?,-4%,21%,12µM*,i
CC(CCc1ccccc1)NC(=O)COc1ccc(S(=O)(=O)N2CCOCC2)cc1[N+](=O)[O-] (configuration not stated),-12%,19%,-13%,11%,21µM*,i
Cn1c2ccccc2n2c(=O)c(Cl)c(-c3ccccc3)c(C#N)c12,1%,?,-5%,-1%,i,i
CCOC(=O)Cn1c(=O)oc2cc(S(=O)(=O)NCc3ccc(F)cc3)ccc21,.,.,.,.,?,i
Clc1ccc2c(SCC3CO3)c3ccccc3nc2c1 (configuration not stated),?,?,18µM*,?,16µM*,?
CN1CCN(c2nc(-c3ccccn3)nc3ccccc23)CC1,7.9µM*,23%,7.9µM*,?,23µM*,i
CC(C)Cc1ccc(CN2CCCC(NC(=O)c3nn(C)c(=O)c4ccccc34)C2)cc1 (configuration not stated),-8%,21µM*,-1%,?,i,i
O=Cc1cccnc1SCc1ccccc1,?,20%,?,2.6µM*,15µM*,?
O=C(NCCCn1ccnc1)c1cccc(Br)c1,11%,-5%,10%,26µM*,i,i
CN(c1ccccc1C(=O)Nc1cccc(Cl)c1Cl)S(C)(=O)=O,-3%,0%,-4%,2%,16µM*,i
OC(c1ccccc1)(c1ccccc1)C1CCN(CCCOc2cccc(OC(F)(F)F)c2)CC1,18µM*,.,16µM*,.,i,?
O=C(NCc1ccco1)c1nc2c(nnn2Cc2ccccc2Cl)c(=O)[nH]1,18µM*,7%,?,0%,i,?
COc1cc(OC)c2c(-c3cccc(/C=C/c4ccc(F)cc4)c3)cc(=O)oc2c1,-1%,0%,-9%,-29%[9.22 µM],i,i
O=C(COC(=O)c1ccc(Cl)cc1O)NCCN1C(=O)CSC1=O,0%,0%,-7%,7%,i,i
COc1ccc(C(=O)Nc2cccc(NC(=O)c3cccs3)c2)cc1,-3%,2%,-15%,-6%,i,i
COc1ccc(Cl)cc1NC(=O)CN(c1cccc(C)c1C)S(=O)(=O)c1ccccc1,.,.,.,.,i,i
O=C(C[N+]12CCCc3cccc(c31)CCC2)c1ccc2ccccc2c1,.,.,.,.,i,?
